In the supplement of paper PMC8975748:
± gives the standard deviation of the averaged measurements.

What was measured:
[1] = system: Saccharomyces cerevisiae BY4741 SeMeCo community; assay: mean cell size (pixel area) (pixels); higher = larger cells; conditions: 10 µM; 24 h; SM minimal medium
Outline: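 Mean cell pixel area per well was measured in a four-plasmid fluorescent community of Saccharomyces cerevisiae BY4741, where every plasmid complements one auxotrophy and carries a fluorescent marker. Cells from an overnight preculture at OD600 = 1.0 were diluted to OD600 = 0.3 and dispensed at 70 µl into 384-well plates acoustically predosed with drug to a final 10 µM in SM medium. Incubation lasted 24 h, followed by paraformaldehyde fixation, automated confocal imaging and analysis in Harmony. Reported figures are averaged over 3 replicates. Same SeMeCo high-content imaging drug screen: Selleck FDA-approved drugs at 10 µM, 24 h in SM medium, 384-well plates, 3 replicates.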

[2] = system: Saccharomyces cerevisiae BY4741 SeMeCo community; assay: z-score of subpopulation abundance vs DMSO median, subpopulation auxotrophic for M; higher = larger share of this subpopulation than in DMSO controls; conditions: 10 µM; 24 h; SM minimal medium; subpopulation (auxotrophy): M
Outline: (§1)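 Cells of a Saccharomyces cerevisiae BY4741 community, carrying four plasmids that each restored one auxotrophy and encoded a distinct fluorescent protein, were pre-grown overnight to OD600 1.0 and diluted to 0.3. A 70 µl volume was added to 384-well plates acoustically predosed with library drugs (10 µM final) and grown 24 h in minimal SM medium. After paraformaldehyde fixation, automated confocal microscopy was used, with single-auxotroph fluorescent strains for thresholds and autofluorescence correction. The abundance of each subpopulation was scored as a z-score against the vehicle-well median.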

[3] = system: Saccharomyces cerevisiae BY4741 SeMeCo community; assay: z-score of subpopulation abundance vs DMSO median, subpopulation auxotrophic for L; higher = larger share of this subpopulation than in DMSO controls; conditions: 10 µM; 24 h; SM minimal medium; subpopulation (auxotrophy): L
Outline: as §1

[4] = system: Saccharomyces cerevisiae BY4741 SeMeCo community; assay: z-score of subpopulation abundance vs DMSO median, subpopulation auxotrophic for U; higher = larger share of this subpopulation than in DMSO controls; conditions: 10 µM; 24 h; SM minimal medium; subpopulation (auxotrophy): U
Outline: as §1

[5] = system: Saccharomyces cerevisiae BY4741 SeMeCo community; assay: z-score of subpopulation abundance vs DMSO median, subpopulation auxotrophic for H; higher = larger share of this subpopulation than in DMSO controls; conditions: 10 µM; 24 h; SM minimal medium; subpopulation (auxotrophy): H
Outline: as §1

[6] = system: Saccharomyces cerevisiae BY4741 SeMeCo community; assay: z-score of subpopulation abundance vs DMSO median, subpopulation auxotrophic for LU; higher = larger share of this subpopulation than in DMSO controls; conditions: 10 µM; 24 h; SM minimal medium; subpopulation (auxotrophy): LU
Outline: as §1

[7] = system: Saccharomyces cerevisiae BY4741 SeMeCo community; assay: z-score of subpopulation abundance vs DMSO median, subpopulation auxotrophic for LM; higher = larger share of this subpopulation than in DMSO controls; conditions: 10 µM; 24 h; SM minimal medium; subpopulation (auxotrophy): LM
Outline: as §1

[8] = system: Saccharomyces cerevisiae BY4741 SeMeCo community; assay: z-score of subpopulation abundance vs DMSO median, subpopulation auxotrophic for HU; higher = larger share of this subpopulation than in DMSO controls; conditions: 10 µM; 24 h; SM minimal medium; subpopulation (auxotrophy): HU
Outline: as §1

[9] = system: Saccharomyces cerevisiae BY4741 SeMeCo community; assay: z-score of subpopulation abundance vs DMSO median, subpopulation auxotrophic for UM; higher = larger share of this subpopulation than in DMSO controls; conditions: 10 µM; 24 h; SM minimal medium; subpopulation (auxotrophy): UM
Outline: as §1

[10] = system: Saccharomyces cerevisiae BY4741 SeMeCo community; assay: z-score of subpopulation abundance vs DMSO median, subpopulation auxotrophic for HL; higher = larger share of this subpopulation than in DMSO controls; conditions: 10 µM; 24 h; SM minimal medium; subpopulation (auxotrophy): HL
Outline: as §1

[11] = system: Saccharomyces cerevisiae BY4741 SeMeCo community; assay: z-score of subpopulation abundance vs DMSO median, subpopulation auxotrophic for HLU; higher = larger share of this subpopulation than in DMSO controls; conditions: 10 µM; 24 h; SM minimal medium; subpopulation (auxotrophy): HLU
Outline: as §1

[12] = system: Saccharomyces cerevisiae BY4741 SeMeCo community; assay: z-score of subpopulation abundance vs DMSO median, subpopulation auxotrophic for HLM; higher = larger share of this subpopulation than in DMSO controls; conditions: 10 µM; 24 h; SM minimal medium; subpopulation (auxotrophy): HLM
Outline: as §1

[13] = system: Saccharomyces cerevisiae BY4741 SeMeCo community; assay: z-score of subpopulation abundance vs DMSO median, subpopulation auxotrophic for HUM; higher = larger share of this subpopulation than in DMSO controls; conditions: 10 µM; 24 h; SM minimal medium; subpopulation (auxotrophy): HUM
Outline: as §1

[14] = system: Saccharomyces cerevisiae BY4741 SeMeCo community; assay: z-score of subpopulation abundance vs DMSO median, subpopulation auxotrophic for LUM; higher = larger share of this subpopulation than in DMSO controls; conditions: 10 µM; 24 h; SM minimal medium; subpopulation (auxotrophy): LUM
Outline: as §1

[15] = system: Saccharomyces cerevisiae BY4741 SeMeCo community; assay: z-score of subpopulation abundance vs DMSO median, subpopulation auxotrophic for HLUM; higher = larger share of this subpopulation than in DMSO controls; conditions: 10 µM; 24 h; SM minimal medium; subpopulation (auxotrophy): HLUM
Outline: as §1

[16] = system: Saccharomyces cerevisiae BY4741 SeMeCo community; assay: z-score of prototroph abundance vs DMSO median; higher = larger share of this subpopulation than in DMSO controls; conditions: 10 µM; 24 h; SM minimal medium; subpopulation (auxotrophy): Prototroph
Outline: as §1

[17] = system: Saccharomyces cerevisiae BY4741 SeMeCo community; assay: z-score of subpopulation abundance vs DMSO median, subpopulation auxotrophic for HM; higher = larger share of this subpopulation than in DMSO controls; conditions: 10 µM; 24 h; SM minimal medium; subpopulation (auxotrophy): HM
Outline: as §1

Row | SMILES | mean cell size [1] | z-score of subpopulation abundance [2] | z-score of subpopulation abundance [3] | z-score of subpopulation abundance [4] | z-score of subpopulation abundance [5] | z-score of subpopulation abundance [6] | z-score of subpopulation abundance [7] | z-score of subpopulation abundance [8] | z-score of subpopulation abundance [9] | z-score of subpopulation abundance [10] | z-score of subpopulation abundance [11] | z-score of subpopulation abundance [12] | z-score of subpopulation abundance [13] | z-score of subpopulation abundance [14] | z-score of subpopulation abundance [15] | z-score of prototroph abundance [16] | z-score of subpopulation abundance [17]
1 | COc1cc([C@@H]2c3cc4c(cc3[C@@H](O[C@@H]3O[C@@H]5CO[C@@H](c6cccs6)O[C@H]5[C@H](O)[C@H]3O)[C@H]3COC(=O)[C@H]23)OCO4)cc(OC)c1O [Teniposide] | 12.5 ± 0.04 | 1.05 | 1.6 | 0.19 | 0.91 | 0.76 | 1.46 | 1.34 | 0.67 | 1.18 | 2.62 | 1 | 1.08 | 1.42 | 0.55 | – | –
2 | NC1CCN(c2nc3c(cc2F)c(=O)c(C(=O)O)cn3-c2ccc(F)cc2F)C1 (stereo not drawn) [Tosufloxacin p-Toluenesulfonate Hydrate] | 12.3 ± 0.29 | -0.77 | -0.11 | – | 0.41 | -0.88 | -0.53 | – | -0.74 | -0.52 | 0.67 | -0.56 | -0.83 | -0.71 | -0.36 | 0.74 | –
3 | Fc1ccc(C(c2ccc(F)cc2)N2CCN(C/C=C/c3ccccc3)CC2)cc1 [Flunarizine 2HCl] | 12.38 ± 0.06 | -0.21 | 2.04 | – | – | 0.52 | 1.5 | – | -0.39 | – | 0.59 | 1.25 | 0.51 | 1.42 | 1.3 | -1.16 | –
4 | CC1(C)S[C@@H]2[C@H](NC(=O)[C@H](N)c3ccccc3)C(=O)N2[C@H]1C(=O)O [Ampicillin Trihydrate] | 12.4 ± 0.33 | -0.37 | 0.35 | -0.13 | 0.41 | -0.05 | – | -0.36 | -0.18 | -0.3 | -0.22 | 0.52 | 0.13 | 0.23 | -0.25 | 0.28 | -0.06
5 | CCCCCCCCOc1ccccc1C(=O)Nc1ccc(C(=O)OCC[N+](C)(CC)CC)cc1 [Otilonium Bromide] | 12.27 ± 0.099 | -2.04 | -3.08 | 0.58 | 4.58 | 0.74 | -2.38 | – | -0.66 | 1.68 | 3.81 | 9.05 | 2.02 | 2.14 | – | -2.44 | 5.47
6 | COc1ccc2[nH]c([S+]([O-])Cc3ncc(C)c(OC)c3C)nc2c1 (stereo not drawn) [Omeprazole] | 12.3 ± 0.19 | -0.74 | 1.33 | -1.23 | 1.65 | 0.12 | 0.56 | 0.46 | -0.94 | 2.48 | 1.91 | -0.19 | -0.34 | 0.62 | -0.03 | -0.07 | –
7 | C[C@]12CCC3=C4CCC(=O)C=C4CC[C@H]3[C@@H]1CC[C@@]2(O)CC#N [Dienogest] | 12.4 ± 0.18 | -0.36 | 0.12 | -0.87 | 0.11 | -0.52 | -0.44 | – | -0.39 | 0.26 | -0.53 | -0.38 | -0.51 | 0 | – | 0.42 | -0.11
